The record followed here is PubChem BioAssay (EPA / NIEHS).

Active and inactive are the calls of the source. Rule for the calls: active = hit-call score of the fitted dose curve at least 0.9, where 1 is the maximum; inactive = score below 0.9.

For orientation: AC50 means the concentration at which the activity in the assay is half-maximal.

A short description of the assay: BSK_3C_TissueFactor: BioMAP Diversity Plus: 3C Assay for Tissue Factor Biomarker Activity (AID 2282997). Conditions: BioMAP 3C HUVEC, tissue factor biomarker readout; actives raise or lower the signal. On the procedure:
BSK_3C is a cell-based, multiplexed-readout assay that uses umbilical vein endothelium, a human vascular primary cell, with measurements taken at 24 hours after chemical dosing in a 96-well plate.BSK_3C_TissueFactor is an assay component measured in the BSK_3C assay. It measures Tissue Factor antibody related to regulation of gene expression using ELISA technology.Data from the assay component BSK_3C_TissueFactor was analyzed into 1 assay endpoint. This assay endpoint, BSK_3C_TissueFactor, was analyzed with bidirectional fitting relative to DMSO as the negative control and baseline of activity. Using a type of binding reporter, gain or loss-of-signal activity can be used to understand changes in the signaling as they relate to the gene F3. Furthermore, this assay endpoint can be referred to as a primary readout, because this assay has produced multiple assay endpoints where this one serves a signaling function. To generalize the intended target to other relatable targets, this assay endpoint is annotated to the cytokine intended target family, where the subfamily is coagulation factor.
The levels of cell surface (or secreted, indicated by the prefix "s") biomarker endpoints were measured by ELISA. Overt cytotoxicity to cells in confluent adherent cultures (all systems other than the BT system) was assessed by measuring total protein levels using sulforhodamine B (SRB) staining in parallel cultures at the time of biomarker measurements, indicated as SRB endpoints. For proliferation assays for adherent cell types, individual cell types are cultured at sub-confluence and relative cell numbers quantified by SRB staining at time points optimized for each system (48 h: 3C and CASM3C systems; 72 h: BT and HDF3CGF systems; 96 h: SAg system). SRB was performed by staining cells with 0.1% SRB after fixation with 10% TCA and reading wells at 560 nm.Viability and proliferation of PBMC (T cells) was quantified by Alamar Blue reduction for the SAg and BT systems. For PBMC viability (referred to as PBMC Cytotoxicity within the assay endpoint names), cells were plated (75,000/well in a 96-well plate) and then chemical samples added for 1 h before addition of activators, SEB and TSST-1 (20 ng/mL final concentration each). Cells were incubated for 90 h. Then, Alamar Blue (20 uL/well) (Invitrogen, Cat DAL1100) was added for 6 h, and the plates were read with a fluorescence microplate reader at 546/580 nm (excitation/emission). For PBMC proliferation, cells were plated and activated as above but incubated for only 16 h prior to addition of Alamar Blue. Plates were read after 6 h.
With `CCOCCOCCOCCO`, the result was inactive.
Turning to `Cc1ccc(N)cc1O`, the result was inactive.
Still for that read-out and setting: the entry for `CC(C)CCO` is “inactive”.
For `CCOC(=O)COc1ccc2c(c1)CC(NCC(O)c1cccc(Cl)c1)CC2` (stereo not given), the AC50 is 33 µM (active).
In the case of `CCN(C(=O)c1cc(C)cc(OC[C@H](C)Nc2ccncc2)c1)C(C)C`, the result was inactive.
The same measure, in the same setting: the entry for `CC(=O)c1ccc2c(c1)[C@H](NC(=O)c1ccc(F)cc1)[C@@H](O)C(C)(C)O2` is “inactive”; for `CCOC(=O)CC(CC(=O)OCC)(OC(C)=O)C(=O)OCC` it is “inactive”.
As to `CCn1nc(Cc2ccccc2)cc1C1CCN(C[C@H]2C[C@H](N(C)[C@@H](C(=O)O)C(C)C)C[C@@H]2c2cccc(F)c2)CC1`, the result was inactive.
In the case of `CCCCCCCCCCCCc1ccccc1`, the outcome was inactive.
As for `CC[C@H]1OC(=O)[C@H](C)[C@@H](O[C@H]2C[C@@](C)(OC)[C@@H](O)[C@H](C)O2)[C@H](C)[C@@H](O[C@@H]2O[C@H](C)C[C@H](N(C)C)[C@H]2O)[C@](C)(O)C[C@@H](C)C(=O)[C@H](C)[C@@H](O)[C@]1(C)O`, the result was inactive.
As to `CC1=CC(=O)CC(C)(C)C1`, the outcome was inactive.
On the same count and under the same terms, the entry for `CCNc1ccccc1` is “inactive”.
Regarding `Fc1ccccc1[C@@H](F)COC1CCC(Nc2ncnc3[nH]ncc23)CC1` (stereo not given in full), the AC50 was 35.2 µM (active).
`Nc1nc2ncc(CNc3ccc(C(=O)N[C@@H](CCC(=O)O)C(=O)O)cc3)nc2c(=O)[nH]1`: the outcome was inactive.
Regarding `Cc1[nH]cnc1C[C@H]1CCc2c(C)c3ccccc3n2C1=O`, the outcome was inactive.
In the case of `CN(C)c1ccc(Cc2ccc(N(C)C)cc2)cc1`, the outcome was inactive.
With `O=C(O)c1cc(N=Nc2ccc(S(=O)(=O)Nc3ccccn3)cc2)ccc1O`, the outcome was inactive.
In the case of `Nc1cccc(N)c1`, the result was inactive.
With `O=C(NS(=O)(=O)/C=C/c1ccccc1)c1ccc(F)cc1Cl`, the outcome was inactive.
Regarding `CC1(C)C(=O)N(Br)C(=O)N1Br`, the outcome was inactive.
Consider `CC(C)=CCCC(C)=CC=O`, for which the result was inactive.
As for `CCCCCCCCCCCCCCCO`, the outcome was inactive.
Same read-out and setting: the entry for `CCCCC(CC)COC(=O)c1ccc(C(=O)OCC(CC)CCCC)cc1` (stereo not given) is “inactive”; for `CC(C)(O)c1coc(S(=O)(=O)NC(=O)Nc2c3c(cc4c2CCC4)CCC3)c1` it is “inactive”.
On to `C1N2CN3CN1CN(C2)C3`, for which the outcome was inactive.
Still for that read-out and setting: the entry for `Cn1cnc([N+](=O)[O-])c1Sc1ncnc2nc[nH]c12` is “inactive”.
As for `CCOc1cccc(-n2cc(C(=O)N3CCN(c4cc(C(=O)O)c5ccccc5c4)CC3)nc2-c2ccc(C)cc2)c1`, the AC50 was 28.7 µM (active).
Take `CCOC(=O)c1ccc(C2CCC(NC[C@H](O)COc3ccc(O)c(NS(C)(=O)=O)c3)CC2)cc1` (stereo not given in full): the result was inactive.
Same read-out and setting: for `CCCC(=O)OCC` the value was “inactive”; for `CC(C)c1cccc(C(C)C)c1N1C(=O)c2ccc(O)cc2C1=O`, “inactive”.
Take `COc1cccc(-c2ccc(/C=C\CN3CCCCCC3)cc2Cl)c1`: the AC50 was 31.5 µM (active).
`C1=CCCC=CCCC=CCC1`: the result was inactive.
Still for that read-out and setting: the entry for `CC(C)=CCCC(C)CCO` (stereo not given) is “inactive”; for `COc1ccc(/C=C/S(=O)(=O)NC(=O)c2ccc(C)cc2Cl)cc1` it is “inactive”.
For `Nc1ccc(Nc2ccccc2)cc1`, the AC50 was 0.903 µM (active).
For `COC(=O)CC(=O)OC`, the result was inactive.
The same measure, in the same setting: for `C=CC(=C)CCC=C(C)C` the value was “inactive”.
As to `C=CCCCCCCCCC(=O)O`, the result was inactive.
Turning to `CCCCCCc1ccc(O)cc1O`, the AC50 was 33.8 µM (active).
The same measure, in the same setting: the figure for `Cn1c(=O)cc(Oc2ccc(F)cc2F)c2cnc(NCC(C)(C)O)nc21` is 1.4 µM (active).
